According to PubChem BioAssay (NCATS):
Results filed as inconclusive are left out. The source made the active and inactive calls. Unless noted, calls follow the shape of the dose curve; as a rule, active = well fitted curve in the direction sought with a large enough effect; inconclusive = small, poorly fitted or top-dose-only effect, or another doubt; inactive = no such curve, though single readings can be large; an effect the other way counts as inactive or inconclusive.

Columns and labels:
[1] = Viability counterscreen for antagonist of constitutive androstane receptor (CAR) against the NCATS DSHEA and TCM libraries (AID 1794837);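 also: compound exposure lasted 24 h before viability reading; 0% is about no effect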
Method in brief: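 Viability was measured by CellTiter-Fluor fluorescence (405/540 nm, 1 hr) in HepG2-CYP2B6-hCAR cells. Cells were co-treated 24 hr with 48 uM CITCO (final), antagonist mode, and test substances.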

[2] = Viability counterscreen for agonist of constitutive androstane receptor (CAR) against the NCATS DSHEA and TCM libraries (AID 1794838); also: 0% is about no effect
Method in brief: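 Cell viability, from CellTiter-Fluor fluorescence (405/540 nm), was scored after a 24 h, 37C exposure of HepG2 cells carrying CYP2B6 reporter and hCAR to test substances in presence of 0.75 uM PK11195.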

[3] = HepG2 viability counterscreen (readout 2: ATP content) against the NCATS DSHEA and TCM libraries (AID 1794840);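 also: HepG2 cells exposed to substances for about 24 h; 0% is about no effect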
Method in brief: (§1)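 Readout 1: cellular protease activity, GF-AFC substrate (25 uM final, 30 min, fluorescence 380/510 nm). Readout 2: ATP content by CellTiter-Glo luminescence after 30 min at RT. Both follow ~24 h exposure of HepG2 cells (1,000/well) to substances.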

[4] = HepG2 viability counterscreen (readout 1: protease activity) against the NCATS DSHEA and TCM libraries (AID 1794841);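 also: cells exposed to compounds for about 24 h before the protease read; 0% is about no effect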
Method in brief: as §1

[5] = biological target: Cytochrome P450 2D6 (Homo sapiens) (UniProt P10635); test: qHTS for inhibitors of CYP2D6 against the NCATS DSHEA and TCM libraries (AID 1919972); also: % is scaled to controls: 0 for no effect and ±100 for the full control effect
Chain of Cytochrome P450 2D6 (Homo sapiens) (P10635 whole entry, looked up): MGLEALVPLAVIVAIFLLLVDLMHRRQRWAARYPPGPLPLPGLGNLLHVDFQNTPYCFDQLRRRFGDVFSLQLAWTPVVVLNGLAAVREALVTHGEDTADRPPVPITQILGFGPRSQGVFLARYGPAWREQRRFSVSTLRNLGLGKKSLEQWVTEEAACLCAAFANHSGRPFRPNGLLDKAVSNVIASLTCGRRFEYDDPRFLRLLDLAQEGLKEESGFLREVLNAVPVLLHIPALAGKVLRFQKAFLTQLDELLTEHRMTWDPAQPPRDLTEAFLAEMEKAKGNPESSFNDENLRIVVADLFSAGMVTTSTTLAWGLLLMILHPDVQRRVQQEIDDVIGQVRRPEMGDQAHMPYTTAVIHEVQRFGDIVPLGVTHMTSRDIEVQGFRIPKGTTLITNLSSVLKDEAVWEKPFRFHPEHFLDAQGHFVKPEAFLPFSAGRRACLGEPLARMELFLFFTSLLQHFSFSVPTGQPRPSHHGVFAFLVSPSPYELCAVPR
Method in brief: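 Luminescent P450-Glo read-out of CYP2D6 turnover of a luciferin substrate after NADPH-driven reaction of 30-45 min at room temperature. Compounds were first preincubated 15 min with enzyme at titrated concentrations; quinidine was the intraplate control.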

[6] = KB-3-1 P-gp reporter qHTS against the NCATS DSHEA and TCM libraries (AID 1919975); also: 0% is about no effect
Method in brief: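 Cell viability by CellTiter-Glo luminescence following ~72 h compound exposure (concentration-response). Uses parental, non-P-gp-overexpressing KB-3-1 line, 500 cells/well in DMEM/10% FBS, attached ~4 h before dosing.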

[7] = qHTS Counterscreen for compound interference against the NCATS DSHEA and TCM libraries (AID 1919978); details: firefly luciferase detection reagent interference, luminescence;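 also: compounds preincubated with 1 µM D-luciferin or buffer before detection reagent; % of control where 0% means no effect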
Method in brief: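 With 1 uM D-luciferin or phosphate buffer only, compounds at final 19.5 nM–39.8 uM were incubated for 15 min at room temperature. Luciferase detection reagent was then added, and luminescence was measured after a further 30 min at room temperature.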

[8] = Dual reporter qHTS for agonist of Pregnane X Receptor (hPXR) against the NCATS DSHEA and TCM libraries: Fluorescence readout (AID 1920058); also: 0% is about no effect
Method in brief: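 HepG2 hPXR-Luc, 2000 cells/well, 5 h attach; cpds ~24 h, 37 °C/5% CO2; CellTiter-Fluor 1 h; fluor. Ex/Em 405/540 nm = viability.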

[9] = biological target: Nuclear receptor subfamily 1 group I member 2 (Homo sapiens) (UniProt O75469); test: Dual reporter qHTS for agonist of Pregnane X Receptor (hPXR) against the NCATS DSHEA and TCM libraries: Luminescence readout (AID 1920059); also: 0% is about no effect
Chain of Nuclear receptor subfamily 1 group I member 2 (Homo sapiens) (O75469 whole entry, looked up): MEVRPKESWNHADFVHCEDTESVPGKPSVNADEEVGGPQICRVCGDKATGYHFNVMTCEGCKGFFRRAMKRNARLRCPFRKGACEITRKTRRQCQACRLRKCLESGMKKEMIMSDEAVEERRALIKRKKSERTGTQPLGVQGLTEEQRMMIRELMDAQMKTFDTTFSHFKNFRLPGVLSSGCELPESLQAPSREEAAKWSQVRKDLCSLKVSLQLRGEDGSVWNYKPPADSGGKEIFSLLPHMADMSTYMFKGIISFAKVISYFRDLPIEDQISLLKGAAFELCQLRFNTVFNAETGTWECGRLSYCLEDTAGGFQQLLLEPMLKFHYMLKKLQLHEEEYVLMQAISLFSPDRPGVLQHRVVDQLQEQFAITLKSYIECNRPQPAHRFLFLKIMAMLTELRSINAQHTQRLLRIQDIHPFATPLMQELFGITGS
Method in brief: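 hPXR-Luc HepG2 cells, 2000/well in 5% charcoal-stripped FBS medium, attached 5 h, then exposed 24 h at 37C to compounds. Viability by CellTiter-Fluor, then luciferase luminescence with ONE-Glo.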

[10] = biological target: Nuclear receptor subfamily 1 group I member 2 (Homo sapiens) (UniProt O75469); test: Dual reporter qHTS for antagonist of Pregnane X Receptor (hPXR) against the NCATS DSHEA and TCM libraries: Luminescence Readout (AID 1920060);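 also: HepG2 cells carrying hPXR luciferase reporter stimulated with rifampicin at 2 µM; 0% is about no effect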
Method in brief: (§2)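 hPXR-Luc HepG2 cells exposed 24 h at 37 C to compounds with 2 uM rifampicin in antagonist mode; luciferase luminescence measured by ONE-Glo, with CellTiter-Fluor viability read beforehand.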

[11] = biological target: Lysosomal acid glucosylceramidase (Homo sapiens) (UniProt P04062); test: Glucocerebrosidase-p2 (AID 348; in the data active = potency below about 10 µM; also: potency is read from the fitted curve at half-maximal effect); details: purified GBA, blue fluorogenic substrate, 40 min
Chain of Lysosomal acid glucosylceramidase (Homo sapiens) (P04062 whole entry, looked up): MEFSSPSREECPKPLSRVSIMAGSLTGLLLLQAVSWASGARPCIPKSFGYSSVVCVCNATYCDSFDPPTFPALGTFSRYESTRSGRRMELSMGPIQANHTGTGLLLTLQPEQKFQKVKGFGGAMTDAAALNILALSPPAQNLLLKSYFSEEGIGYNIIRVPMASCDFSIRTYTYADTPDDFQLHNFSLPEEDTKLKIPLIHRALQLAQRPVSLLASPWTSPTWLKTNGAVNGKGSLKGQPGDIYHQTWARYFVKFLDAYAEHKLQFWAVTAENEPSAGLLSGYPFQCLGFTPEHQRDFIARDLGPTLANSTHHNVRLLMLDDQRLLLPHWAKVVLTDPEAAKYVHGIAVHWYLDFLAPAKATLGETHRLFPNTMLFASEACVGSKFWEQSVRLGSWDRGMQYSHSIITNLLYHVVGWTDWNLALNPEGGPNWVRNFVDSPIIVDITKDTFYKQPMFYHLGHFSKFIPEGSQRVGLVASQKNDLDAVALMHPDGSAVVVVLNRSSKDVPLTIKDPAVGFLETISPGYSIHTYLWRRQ
Method in brief: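 Compounds titrated from 0.6 nM upwards against 0.2 nM enzyme in pH 5.9 citric acid/KH2PO4, taurocholate, tween-20; blue fluorogenic substrate 80 uM, 40 min room temperature, stopped and read Ex 365/Em 440 for AC50.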

[12] = biological target: Cytochrome P450 1A2 (Homo sapiens) (UniProt P05177); test: p450-cyp1a2 (AID 410; calls by dose curve; also: potency is read from the fitted curve at half-maximal effect)
Chain of Cytochrome P450 1A2 (Homo sapiens) (P05177 whole entry, looked up): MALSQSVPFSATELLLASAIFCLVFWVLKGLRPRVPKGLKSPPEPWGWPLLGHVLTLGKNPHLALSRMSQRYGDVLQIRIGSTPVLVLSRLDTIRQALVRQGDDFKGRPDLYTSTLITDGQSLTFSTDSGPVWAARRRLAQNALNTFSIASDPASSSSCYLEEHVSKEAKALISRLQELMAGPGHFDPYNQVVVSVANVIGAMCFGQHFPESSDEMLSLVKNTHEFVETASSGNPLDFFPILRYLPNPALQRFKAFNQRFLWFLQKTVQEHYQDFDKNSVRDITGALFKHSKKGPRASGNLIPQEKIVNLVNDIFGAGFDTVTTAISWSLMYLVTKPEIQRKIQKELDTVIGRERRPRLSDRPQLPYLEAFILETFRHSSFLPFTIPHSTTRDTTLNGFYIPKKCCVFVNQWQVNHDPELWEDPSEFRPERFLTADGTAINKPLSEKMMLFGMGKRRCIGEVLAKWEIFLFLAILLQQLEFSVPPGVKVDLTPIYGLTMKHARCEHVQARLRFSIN
Method in brief: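 Luminescent readout of luciferin formed from Luciferin-ME by human CYP1A2; data normalized against complete inhibition by 57 uM furafylline. Enzyme 20nM, substrate 100uM at Km, 100mM KPO4 buffer, 60 min reaction at room temperature.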

[13] = NFAT Signaling Pathway (AID 444; active = well fitted curve in either direction with a large enough effect, not every such curve was filed as active;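 also: carbachol stimulus at about its EC50 of 1 µM final; % is scaled to controls: 0 for no effect and ±100 for the full control effect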); details: Jurkat NFAT-bla M1, carbachol, beta-lactamase ratio, 5 h; at 7.69 µM (top of the series) unless noted
Method in brief: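 Jurkat cells with NFAT-driven β-lactamase reporter and co-expressed M1 receptor, stimulated with carbachol (final 1 uM, ~EC50), compound titration, 5 h at 37 °C. CCF4 loaded 1 h at RT; 460/530 nm ratio gave %activity and AC50.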

[14] = Stat Signaling Pathway (AID 446; active = well fitted curve in either direction with a large enough effect, not every such curve was filed as active;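 also: ME-180 cervical cancer cells given 40 pM IL-6 alongside compound; SIE-controlled beta-lactamase reporter measured as 460/530 nm FRET emission ratio; % is scaled to controls: 0 for no effect and ±100 for the full control effect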)
Method in brief: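 ME-180 cells carrying a SIE-driven beta-lactamase reporter are stimulated with 40 pM IL-6 for 5 h at 37C in the presence of compound. The 460/530 nm FRET substrate ratio is read after 2.5 h at RT. Data are normalised to 300 pM IL-6 and to 125 nM JAK inhibitor controls.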

[15] = biological target: Glucocorticoid receptor (Homo sapiens) (UniProt P04150); test: GR-GFP Redistribution (AID 450;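 active = compounds whose dose series gives a full or clear partial fitted curve of increased nuclear translocation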; also: potency is read from the fitted curve at half-maximal effect); details: U2OS GR-GFP nuclear translocation, laser cytometry, 2 h
Chain of Glucocorticoid receptor (Homo sapiens) (P04150 whole entry, looked up, the tested form may be a part): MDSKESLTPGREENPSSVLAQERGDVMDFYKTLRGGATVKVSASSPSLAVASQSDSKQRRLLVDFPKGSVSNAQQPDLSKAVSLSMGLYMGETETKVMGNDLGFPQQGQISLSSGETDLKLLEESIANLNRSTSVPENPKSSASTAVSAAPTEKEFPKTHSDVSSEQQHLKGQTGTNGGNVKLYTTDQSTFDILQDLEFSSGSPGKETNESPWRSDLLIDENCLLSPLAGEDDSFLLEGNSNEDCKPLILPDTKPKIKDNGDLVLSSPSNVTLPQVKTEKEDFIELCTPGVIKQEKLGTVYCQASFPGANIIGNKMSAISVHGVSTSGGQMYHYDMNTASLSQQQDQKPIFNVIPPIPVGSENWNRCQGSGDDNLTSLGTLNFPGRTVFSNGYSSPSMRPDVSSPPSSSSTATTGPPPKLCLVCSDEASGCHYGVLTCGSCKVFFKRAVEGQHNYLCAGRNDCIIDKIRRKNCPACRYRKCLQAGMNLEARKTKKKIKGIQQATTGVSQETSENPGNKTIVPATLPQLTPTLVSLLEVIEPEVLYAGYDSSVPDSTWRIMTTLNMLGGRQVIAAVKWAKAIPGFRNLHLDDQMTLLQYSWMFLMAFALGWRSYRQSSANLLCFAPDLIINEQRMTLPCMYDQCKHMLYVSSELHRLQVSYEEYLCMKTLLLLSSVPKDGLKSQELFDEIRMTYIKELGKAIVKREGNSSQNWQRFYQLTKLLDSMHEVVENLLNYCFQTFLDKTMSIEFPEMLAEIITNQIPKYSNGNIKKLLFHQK

[16] = biological target: Glucocorticoid receptor (Homo sapiens) (UniProt P04150); test: GR-EFC Redistribution (AID 451; calls by dose curve; also: potency is read from the fitted curve at half-maximal effect); details: CHO-K1 GR-EFC translocation, beta-gal luminescence, 2 h
Method in brief: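 CHO-K1 cells expressing nuclear EA and GR-ED fragments of b-gal; compounds titrated up to 46 uM final, 2 h at 37 C. GR nuclear translocation read as complemented b-gal luminescence after 1 h RT detection.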

[17] = biological target: Mitogen-activated protein kinase 10 (Mus musculus) (UniProt Q61831); test: JNK3 AlphaScreen Assay (AID 530; active = well fitted curve in either direction with a large enough effect, not every such curve was filed as active;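 also: kinase came from lysate of stimulated human HepG2 cells; signal reports phosphorylation of biotinylated GST-cJun 1-79 at Ser73 with 10 µM ATP; % is scaled to controls: 0 for no effect and ±100 for the full control effect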)
Method in brief: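 Pre-activated (IL-1β/TNFα) JNK3 in HepG2 lysates phosphorylates biotin-GST-cJun(1-79), 10 uM ATP; anti-phospho-cJun(Ser73) AlphaScreen read at room temperature, pH 7.6 Tris buffer. Compounds pre-incubated 15 min as titrations.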

[18] = biological target: 3',5'-cyclic-AMP phosphodiesterase 4B (Homo sapiens) (UniProt Q07343); test: qHTS Assay for Inhibitors of PDE-IV (AID 607; active = well fitted activation curve with a large enough effect in the main read-out, with a control signal flat, not every such curve was filed as active; also: % of control where 0% means no effect)
Method in brief: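 HEK293 ACTOne cells with CNG channel (1000/well), endogenous PDE4; membrane potential dye, compounds up to 22.9 uM final. Fluorescence Ex 535/Em 590; RO 20-1724 (100 uM final) as reference.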

[19] = biological target: Cytochrome P450 3A4 (Homo sapiens) (UniProt P08684); test: qHTS Assay for Activators of Cytochrome P450 3A4 (AID 885); also: nearly all actives have a fitted effect of over 65% in size
Chain of Cytochrome P450 3A4 (Homo sapiens) (P08684 whole entry, looked up): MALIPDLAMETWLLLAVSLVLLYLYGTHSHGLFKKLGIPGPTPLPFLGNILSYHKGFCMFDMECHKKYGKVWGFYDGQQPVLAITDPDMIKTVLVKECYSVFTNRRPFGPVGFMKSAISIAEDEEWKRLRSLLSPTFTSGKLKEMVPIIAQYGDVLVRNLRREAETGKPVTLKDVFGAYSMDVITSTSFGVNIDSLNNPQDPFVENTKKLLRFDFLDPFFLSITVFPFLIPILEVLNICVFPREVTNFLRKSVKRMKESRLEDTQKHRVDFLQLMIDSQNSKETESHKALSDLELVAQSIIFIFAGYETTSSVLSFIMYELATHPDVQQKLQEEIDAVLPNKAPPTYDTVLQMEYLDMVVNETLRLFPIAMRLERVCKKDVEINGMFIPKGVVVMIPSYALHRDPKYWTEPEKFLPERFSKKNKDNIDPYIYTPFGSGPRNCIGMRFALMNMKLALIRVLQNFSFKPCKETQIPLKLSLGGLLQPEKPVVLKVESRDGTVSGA
Method in brief: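 Human CYP3A4 (20 nM) with Luciferin-PPXE at 25 uM (its KM) in 200 mM KPO4; 10 min compound preincubation, then NADPH regeneration and 60 min reaction at RT. Luciferin read by luminescence; normalized to 57 uM ketoconazole full inhibition.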

[20] = qHTS Assay for Identification of Small Molecule Agonists for Hypoxia Response Element Signaling Pathway (AID 914; active = well fitted activation curve with a large enough effect in the signal ratio, with a control signal flat, not every such curve was filed as active; the % refers to the signal ratio; also: % of control where 0% means no effect); details: ME-180 HRE-bla reporter, beta-lactamase ratio, CoCl2, 17 h; activation: stronger effect = higher value
Method in brief: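 Positive modulation of EC50 CoCl2-induced hypoxia response element signaling is measured in ME-180 cells with a beta-lactamase reporter. Compounds are titrated, incubation runs 17 hours, and %Activity derives from the blue/green ratio.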

[21] = biological target: Dual specificity protein kinase CLK4 (Homo sapiens) (UniProt Q9HAZ1); test: qHTS Assay for Inhibitors of CDC-like Kinase 4 (ADP-FP Assay) (AID 1795);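 also: recombinant human CLK4 phosphorylating RS repeat peptide at 1 µM ATP; % is scaled to controls: 0 for no effect and ±100 for the full control effect; nearly all actives have a fitted effect of over 60% in size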
Chain of Dual specificity protein kinase CLK4 (Homo sapiens) (Q9HAZ1 whole entry, looked up): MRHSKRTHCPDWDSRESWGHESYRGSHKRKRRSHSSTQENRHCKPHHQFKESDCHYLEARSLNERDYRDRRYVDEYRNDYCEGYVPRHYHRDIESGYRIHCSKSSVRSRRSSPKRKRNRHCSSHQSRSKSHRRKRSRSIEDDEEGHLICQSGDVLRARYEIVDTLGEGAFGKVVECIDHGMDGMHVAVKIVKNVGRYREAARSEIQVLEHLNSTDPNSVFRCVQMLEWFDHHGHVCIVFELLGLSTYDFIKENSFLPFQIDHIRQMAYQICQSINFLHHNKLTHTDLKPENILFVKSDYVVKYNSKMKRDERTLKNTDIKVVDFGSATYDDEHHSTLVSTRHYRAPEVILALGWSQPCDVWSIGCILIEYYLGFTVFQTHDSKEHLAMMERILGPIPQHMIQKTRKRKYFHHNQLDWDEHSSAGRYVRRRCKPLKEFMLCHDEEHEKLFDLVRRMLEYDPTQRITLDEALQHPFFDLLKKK
Method in brief: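 Kinase activity was measured as ADP production using Transcreener orange tracer (4 nM) and ADP antibody (1 ug/mL) fluorescence polarization, with ADP calculated from a calibration curve. The 1 h reaction contained 6.25 nM Clk4, 1 uM ATP and 100 uM RS peptide at pH 7.5 with Mg2+.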

[22] = biological target: Ubiquitin carboxyl-terminal hydrolase 1 (Homo sapiens) (UniProt O94782); test: Inhibitors of USP1/UAF1: Pilot qHTS (AID 504865);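 also: rhodamine fluorescence freed from ubiquitin-rhodamine substrate followed over time; top concentration of the series differs between compounds; % is scaled to controls: 0 for no effect and ±100 for the full control effect; nearly all actives have a fitted effect of over 35% in size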
Chain of Ubiquitin carboxyl-terminal hydrolase 1 (Homo sapiens) (O94782 whole entry, looked up): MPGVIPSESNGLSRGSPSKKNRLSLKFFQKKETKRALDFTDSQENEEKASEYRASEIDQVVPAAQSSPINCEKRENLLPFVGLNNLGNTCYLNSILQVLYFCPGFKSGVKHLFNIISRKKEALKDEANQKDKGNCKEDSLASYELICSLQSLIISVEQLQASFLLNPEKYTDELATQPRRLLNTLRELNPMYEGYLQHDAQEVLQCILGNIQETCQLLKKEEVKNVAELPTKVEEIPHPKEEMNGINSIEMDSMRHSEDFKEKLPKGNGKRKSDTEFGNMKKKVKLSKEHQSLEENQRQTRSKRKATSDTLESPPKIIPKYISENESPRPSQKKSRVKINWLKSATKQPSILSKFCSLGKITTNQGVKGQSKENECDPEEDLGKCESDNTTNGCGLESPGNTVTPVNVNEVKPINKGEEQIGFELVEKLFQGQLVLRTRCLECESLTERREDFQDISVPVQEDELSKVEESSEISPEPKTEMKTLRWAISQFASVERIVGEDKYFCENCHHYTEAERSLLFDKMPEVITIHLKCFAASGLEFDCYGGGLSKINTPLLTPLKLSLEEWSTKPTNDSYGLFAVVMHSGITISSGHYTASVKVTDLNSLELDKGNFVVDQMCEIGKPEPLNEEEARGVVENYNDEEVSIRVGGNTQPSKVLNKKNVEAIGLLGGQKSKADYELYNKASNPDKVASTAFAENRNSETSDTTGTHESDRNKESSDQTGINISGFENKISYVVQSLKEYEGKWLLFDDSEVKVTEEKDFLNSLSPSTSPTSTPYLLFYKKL
Method in brief: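 Deubiquitinase activity followed as kinetic rhodamine fluorescence release from 150 nM Ub-Rho. 1 nM USP1/UAF1 with compound, after 15 min room-temperature preincubation, in HEPES pH 7.8 buffer containing TCEP, EDTA, BSA and Tween-20.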

[23] = Dual reporter qHTS for antagonist of Pregnane X Receptor (hPXR) against the NCATS DSHEA and TCM libraries: Fluorescence Readout (AID 1920061); also: 0% is about no effect
Method in brief: as §2

[24] = biological target: Nuclear receptor subfamily 1 group I member 3 (Homo sapiens) (UniProt Q14994); test: Primary qHTS for agonist of constitutive androstane receptor (CAR) against the NCATS DSHEA and TCM libraries (AID 1794839); also: potency is read from the fitted curve at half-maximal effect
Method in brief: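 Agonist mode in presence of hCAR antagonist PK11195 (0.75 µM final): test substances, 24 h, 37 °C, on HepG2-CYP2B6-hCAR cells. Same-well readouts: fluorescence viability, then ONE-Glo luminescence; CITCO as reference agonist.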

[25] = biological target: Cytochrome P450 2C19 (Homo sapiens) (UniProt P33261); test: qHTS for inhibitors of CYP2C19 against the NCATS DSHEA and TCM libraries (AID 1919974)
Chain of Cytochrome P450 2C19 (Homo sapiens) (P33261 whole entry, looked up, canonical isoform): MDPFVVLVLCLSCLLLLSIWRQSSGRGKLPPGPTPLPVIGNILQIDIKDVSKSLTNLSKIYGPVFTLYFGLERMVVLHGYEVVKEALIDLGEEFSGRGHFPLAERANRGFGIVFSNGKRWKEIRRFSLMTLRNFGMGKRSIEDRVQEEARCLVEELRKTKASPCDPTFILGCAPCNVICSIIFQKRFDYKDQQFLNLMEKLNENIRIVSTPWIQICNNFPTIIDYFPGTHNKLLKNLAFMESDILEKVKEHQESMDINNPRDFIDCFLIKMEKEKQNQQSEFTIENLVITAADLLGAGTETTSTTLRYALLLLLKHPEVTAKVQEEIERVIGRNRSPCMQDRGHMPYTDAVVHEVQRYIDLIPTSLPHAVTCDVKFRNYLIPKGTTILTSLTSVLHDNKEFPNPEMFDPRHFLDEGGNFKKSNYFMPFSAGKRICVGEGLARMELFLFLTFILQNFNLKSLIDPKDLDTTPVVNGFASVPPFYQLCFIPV
Method in brief: (§3)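 Read-out is luminescence after P450-Glo detection (30 min, RT). Before that: 15 min compound–enzyme preincubation, then 30-45 min reaction with 1x NADPH regeneration solution, substrate concentration isoform-specific.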

[26] = biological target: Cytochrome P450 3A4 (Homo sapiens) (UniProt P08684); test: qHTS for inhibitors of CYP3A4 against the NCATS DSHEA and TCM libraries (AID 1919971);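 also: % is scaled to controls: 0 for no effect and ±100 for the full control effect; inhibition lowers luminescence from luciferin made by CYP3A4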
Method in brief: as §3

[27] = biological target: Cytochrome P450 2C9 (Homo sapiens) (UniProt P11712); test: qHTS for inhibitors of CYP2C9 against the NCATS DSHEA and TCM libraries (AID 1919973)
Method in brief: as §3

[28] = biological target: Cytochrome P450 1A2 (Homo sapiens) (UniProt P05177); test: qHTS for inhibitors of CYPIA2 against the NCATS DSHEA and TCM libraries (AID 1919976); also: potency is read from the fitted curve at half-maximal effect
Method in brief: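 CYP1A2 + luciferin substrate, 100 mM KPO4-type buffer; cmpd 15 min RT; 1x NADPH regen, 30-45 min RT dark; detection reagent 30 min RT; luminescence. Minus-enzyme wells as background; furafylline intraplate control.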

[29] = AP1 Signaling Pathway (AID 357; active = well fitted curve in either direction with a large enough effect, not every such curve was filed as active); details: ME-180 (cervical carcinoma) AP-1-bla reporter, EGF-induced, beta-lactamase ratio, 5 h; at 7.69 µM (top of the series) unless noted
Method in brief: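 Beta-lactamase reporter under AP-1 response element, ME-180 background. Stimulus: EC50 EGF. Compound exposure 5 h, 37 °C. Detection: CCF4, 2.5 h RT, 460/530 nm. Values: AC50 from titration.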

[30] = biological target: Cytochrome P450 2C19 (Homo sapiens) (UniProt P33261); test: qHTS Assay for Inhibitors and Substrates of Cytochrome P450 2C19 (AID 899); also: % is scaled to controls: 0 for no effect and ±100 for the full control effect; nearly all actives have a fitted effect of over 60% in size
Method in brief: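 Luminescent read-out of luciferin formed from Luciferin-H EGE (10uM, equal to KM). Enzyme 5nM in 50mM KPO4; compound added, 10 min at 37C, then NADPH regenerating system for 60 min at 37C. Full inhibition defined by 57uM ketoconazole.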

C=C(C)[C@H]1CC=C(CO)CC1
inactive: outcome [1] | outcome [2] | outcome [3] | outcome [4] | Potency [5] | outcome [6] | max response [7] 2.16% | outcome [8] | Potency [9] | outcome [10]

CN(C)C(=O)c1ccc(-c2ccc3ncnc(Nc4ccc(F)cc4)c3c2)cc1
active: Potency [12] 20 µM
inactive: Potency [11] > 11.4 µM | activity change, negative = inhibition [13] 24.8% | outcome [14] | Potency [15] > 46 µM | Potency [16] > 46 µM | Potency [17] | Potency [18] | outcome [19] | activation [20] 7.84% | Potency [21] | Potency [22]

CC1=C2[C@H]([C@@H](C)CC[C@@H]2/C=C(\C)C(=O)O)[C@@H](O)C1
inactive: outcome [1] | outcome [2] | outcome [3] | outcome [6] | max response [7] -1.15% | outcome [8] | outcome [10] | outcome [23]

CCCCCCCCC[C@@H](O)CC(=O)CCc1ccc(O)c(OC)c1
active: Potency [24] 12.6 µM | Potency [25] 6.31 µM
inactive: outcome [1] | outcome [2] | outcome [3] | Potency [5] | outcome [6] | max response [7] 2.63% | outcome [8] | outcome [10]

COc1ccccc1/C=C/C=O
active: Potency [28] 25.1 µM
inactive: outcome [3] | outcome [4] | Potency [26] | Potency [5] | Potency [27] | outcome [6] | max response [7] -3.3% | outcome [8] | Potency [9] | outcome [10]

CNc1ncncc1-c1ccccc1CN(C)C
inactive: Potency [11] > 11.4 µM | activity change, negative = inhibition [29] 7.24% | activity change, negative = inhibition [13] -28.4% | outcome [14] | Potency [15] > 46 µM | Potency [17] | Potency [18] | Potency [30] | Potency [21] | Potency [22]
